In PubChem BioAssay AID2129 (The Scripps Research Institute Molecular Screening Center, 2009):
Screen size: about 320,000 compounds; about 2,200 (0.69%) were called active.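 How the source made its calls: active means inhibition above the mean of all tested compounds plus 3 SD, cutoff set per campaign (cut at about 30% in these data); inactive means the rest.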 What follows is part of a selection rich in actives, with near analogues and random picks from the rest.

Each compound was assayed against Bcl-2-like protein 1 (Homo sapiens) (UniProt Q07817) (assay: Bcl-xL/Bim BH3 interaction blockers – biochemical, fluorescence polarization, HTS, primary screen (AID 2129;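 further: 0% = DMSO wells and 100% = unlabeled Bim-BH3 peptide competitor; inhibitors lower millipolarization by displacing the labeled peptide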)). Details: GST-Bcl-xL / FITC-Bim BH3 peptide fluorescence polarization; at 10.9 µM; stronger effect = higher value.
Bcl-2-like protein 1 (Homo sapiens), sequence (Q07817 whole entry, looked up): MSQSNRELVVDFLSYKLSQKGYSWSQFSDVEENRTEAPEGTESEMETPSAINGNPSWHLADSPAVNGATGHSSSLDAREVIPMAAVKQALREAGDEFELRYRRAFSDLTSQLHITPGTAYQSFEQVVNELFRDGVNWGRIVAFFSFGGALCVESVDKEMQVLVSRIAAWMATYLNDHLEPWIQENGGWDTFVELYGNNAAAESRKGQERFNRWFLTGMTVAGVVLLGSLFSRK

inhibition, inactive:
N#CCc1c(C#N)c(N)nc(N2CCCC2)c1C#N 1.69%
CCOc1ccccc1Nc1ccc2nonc2c1[N+](=O)[O-] -3.2%
O=C1CCCN1CCCNC(=S)Nc1ccc(F)c(Cl)c1 5.5%
CC(C)C1N=C2c3ccccc3N=C(SCC(=O)c3ccc(O)c(O)c3)N2C1=O (stereo not given) 13.5%
COc1ccc(OCC(O)CN(C)C(=O)C(C)Oc2ccccc2)cc1 (stereo not given) -1.74%
Cn1c2c(c(=O)n(C)c1=O)C1c3ccccc3OCC1C(C)(C)O2 (stereo not given) 3.9%
CCOCCCNC(=O)C(NC(=O)CNC(=O)c1ccccc1)c1ccc(OC)cc1 (stereo not given) 3.02%
O=C(C1=C(O)C(=O)N(Cc2ccccc2)C1c1cccnc1)c1ccco1 (stereo not given) 3.45%
COCCNc1nnc(SCC(=O)NNC(=O)c2ccco2)s1 4.35%
Cc1ccc(SCC(=O)c2cc(C)c(OC(=S)N(C)C)c(C)c2)cc1 -0.01%
CCOC(=O)c1c(-c2ccccc2)oc2cc(Br)c(O)c(C=O)c12 11.5%
COC(=O)CCCC1=CC2=CC(=O)C(C)(OC(=O)c3cccs3)C(=O)C2=CN1CC(C)C (stereo not given) 8.79%
CNc1nc(-c2ccccc2)cc(-c2ccccc2)n1 2.12%
COc1ccc(C(=O)COC(=O)CNC(=O)c2cccs2)cc1Br 5.14%
COc1ccccc1CCNC(=O)c1c(C)nn(CC(C)C)c1Cl 3.1%
CCOc1ccc2[nH]c(=O)c(CN(Cc3nnnn3CCc3ccccc3)CC3CCCO3)cc2c1 (stereo not given) 0.19%
CCCc1c(C)nc2c(Br)cccc2c1Cl 2.17%
CCCCOP(=O)(c1ccc(N(C)C)cc1)C(O)c1cc(OC)ccc1OC (stereo not given) 5.82%
O=C1c2ccccc2C(=O)N1c1cccc2ccccc12 4.16%
CC1(C)C=C2[C@H]3CC[C@@H]4[C@@]5(C)CCC(=O)C(C)(C)[C@@H]5CC[C@@]4(C)[C@]3(C)CC[C@@]2(C(=O)O)CC1 5.29%
COc1ccc(CNC(=O)C(C)NCc2ccccc2Cl)cc1 (stereo not given) 2.09%
COc1ccccc1-n1cnc2cc(NS(=O)(=O)c3ccccc3)ccc21 2.73%
CC(C)[C@@H](NC(=O)OC(C)(C)C)C(=O)NCC1CCC(C(=O)N[C@@H](Cc2ccccc2)C(=O)O)CC1 (stereo not given in full) 7.31%
CN(C)/C=C1/Nc2ccccc2C1=O 18.7%
FC(F)(F)c1cccc(Nc2ncnc3ccccc23)c1 -2.73%
Cc1cc(-c2csc(N)n2)c(C)n1Cc1ccccc1 11.3%
COc1ccc(-c2cc(C(=O)N(C)Cc3ccccc3)c3ccccc3n2)cc1 4.34%
CCn1c(SCC(=O)NC2=NCCS2)nnc1C(C)NC(=O)c1ccccc1F (stereo not given) -1.19%
Cc1cc(NC(=O)C(C)SCC(=O)Nc2ccccc2N2CCCCC2)no1 (stereo not given) -2.56%
O=C(COc1ccc(/C=N/NS(=O)(=O)c2ccccc2)cc1)NCCc1ccccc1 5.85%
O=C(O)c1ccccc1CSc1nc2ccccc2s1 15.6%
Cc1c(CN2CCCCC2)c(O)n(CCO)c(=O)c1C#N 21.4%
Cc1[nH]c2ccccc2c1CCN(Cc1cccs1)C(=S)NC(C)(C)C 3.98%
Cc1ccc(OCCCC(=O)Nc2ccc3c(c2)OCCO3)cc1 -5.28%
CC(=O)Nc1ccc(NC(=O)CSC2=NS(=O)(=O)c3ccccc3N2)cc1 1.27%
CC(C)(CSc1nncn1/N=C/c1ccco1)NS(=O)(=O)c1ccc(Cl)cc1 4.42%
CCc1c(C)nc2c(OC)cccc2c1Cl 7.8%
Cc1cccc(C)c1N1C(=O)CN(Cc2ccccc2)C1=S 5.52%
COc1ccccc1NC(=O)C[n+]1ccccc1 -1.13%
O=C(NCCc1ccccc1)C1CCN(S(=O)(=O)c2ccc(Br)s2)CC1 2.98%
C/C(=N\NC(=O)c1ccoc1C)c1ccccc1O 4.04%
Cc1cc(F)ccc1N1CCC(N2CCN(C)C(CCO)C2)CC1 (stereo not given) 8.78%
CCN(CC(=O)Nc1cccc(S(=O)(=O)N2CCCCC2)c1)Cc1ccccc1 1.24%
CC1CCCCC1NC(=O)/C(C#N)=C/C=C/c1ccccc1[N+](=O)[O-] (stereo not given) 7.36%
COc1ccc(NC(=S)N2N=CCC2c2ccccc2)cc1 (stereo not given) 1.8%
Cc1ccc2nc(SCC(=O)N3CC(C)OC(C)C3)nc(=O)n2c1 (stereo not given) 5.27%
Cc1c(Nc2cc(N3CCCC(C)C3)c3nonc3c2[N+](=O)[O-])c(=O)n(-c2ccccc2)n1C (stereo not given) -1.91%
COc1ccc2cc1Oc1ccc(cc1)C[C@H]1c3cc(c(OC)cc3CCN1C)Oc1c(O)c(OC)cc3c1[C@H](C2)N(C)CC3 6.82%
COc1ccc(NC(=O)CN(C)C(=O)c2cc(-c3ccc(C)o3)nc3ccccc23)cc1 1.46%
CC(=O)C1(C)N(O)C(C)(C)C(c2cccs2)=[N+]1[O-] (stereo not given) 6.8%
CCOC(=O)c1cc2c(=O)n3ccccc3nc2n(CC(C)C)c1=NC(=O)c1c(-c2c(F)cccc2Cl)noc1C 3.3%
O=C(N/N=C/c1sc(N2CCCCC2)nc1-c1cccs1)c1cccnc1 -12.1%
COc1ccc(Cc2nnc(SCC(=O)c3cccc([N+](=O)[O-])c3)n2C)cc1 3.55%
Cc1ccnc(NC(=O)C2CCN(S(=O)(=O)c3c(C)c(C)cc(C)c3C)CC2)c1 -0.18%
CCCc1cc(=O)[nH]c(SCC(=O)N2CCN(S(=O)(=O)c3ccc(C)cc3C)CC2)n1 3.73%
CCc1c(-c2ccccc2)nc(N)c(C#N)c1-c1cccs1 6.16%
COc1cc(C2/C(=C(\O)c3ccc4c(c3)CC(C)O4)C(=O)C(=O)N2Cc2ccco2)ccc1O (stereo not given) 0.14%
CCOC(=O)c1c(C)oc(C)c(C(=O)OCC)c1=O 2.36%
CCOc1cc(NC(=S)NCCCOC)c(OCC)cc1NC(=O)c1ccco1 1.13%
Cc1ccccc1NC(=O)Cc1nc(COC(=O)c2ccc(C(F)(F)F)cc2)cs1 -1.31%
COC(=O)c1ccc(SCc2ccccc2)nc1 6.87%
COc1cc(CN(C)Cc2nc3cc(C(F)(F)F)ccc3c(=O)[nH]2)ccc1OC(F)F -2.06%
Cc1cccc(NC(=O)c2cc(S(=O)(=O)N3CCC4(CC3)OCCO4)ccc2F)c1 0.06%
O=C(NCCc1ccccn1)c1cc(-c2ccc(Cl)cc2)nc2ccccc12 -6.46%
CC(OC(=O)c1ccc2noc(-c3ccccc3)c2c1)C(N)=O (stereo not given) 2.5%
Fc1ccccc1/C=N/Nc1cc(N2CCCCC2)ncn1 1.94%
O=C(CSc1nnc(SCc2ccc(Cl)cc2)s1)N/N=C/c1ccccc1Cl -6.66%
COc1cccc(C2Nc3cccc4cccc(c34)N2)c1 20.6%
CCOc1ccc(/C=N/OCC(=O)NCc2cccs2)cc1 2.85%
CCCCCCCCCOC1OC(CO)C(O)C(O)C1NC(C)=O (stereo not given) 0.06%
CCNC(=O)Nc1ccc(S(=O)(=O)Nc2cnc(C)nc2C)cc1 0.51%
CCOC(=O)C(Cc1ccccc1)NC(=O)CCC(=O)c1ccc(OC)cc1 (stereo not given) 6.1%
Cc1cc(C(=O)NC2CCN(Cc3ccccc3)CC2)n[nH]1 1.91%
Cn1nccc1/C=N\NC(=O)c1ccc(Cl)cc1 7.38%
CC1(OC(=O)C2CCCC2)C(=O)C=C2C=C(c3ccc(C#N)cc3)OC=C2C1=O (stereo not given) 10.6%
O=C(NC(=S)Nc1ccc(Cl)c(C(=O)O)c1)c1cncc(Br)c1 -0.3%

inhibition, active:
COc1c(O)ccc2c1CN1CCc3cc4c(cc3C1C2)OCO4 (stereo not given) 33.7%
Cc1ccc(/C=C(\C#N)C(=O)Nc2cccc3ncccc23)o1 102%
CC(C)(C)c1ccc(/C=C2\Oc3c(ccc(O)c3CN3CCN(CCO)CC3)C2=O)cc1 53.5%
CCCC1OC23CCCCC2C(C#N)(C#N)C1(C#N)C(=N)O3 (stereo not given) 82.8%
COC(=O)C[n+]1cccc2ccccc21 173%
COc1ccc2[nH]c(C)c(CCN(Cc3cccs3)C(=S)Nc3ccccc3OC)c2c1 59.5%
Cc1cc(S(=O)(=O)c2cc3ccc(O)c(C)c3oc2=O)ccc1F 40.6%
CC[N+](C)(CC)CCC[n+]1c(-c2ccccc2)c2cc(N)ccc2c2ccc(N)cc21 123%
O=C(C[n+]1cc(Br)cc2ccccc21)c1ccc(F)cc1 62.8%
COc1ccc(N2CC(C(=O)NCCN3C(=O)S/C(=C\c4cccnc4)C3=O)CC2=O)c(OC)c1 (stereo not given) 149%
COCCNc1nc2nonc2nc1N1CCCC1c1nccs1 (stereo not given) 31.5%
O=C1c2ccccc2C(=O)c2c1cccc2N1CCN(CCO)CC1 60%
CC1CC(C)CN(S(=O)(=O)c2cccc(C(=O)N3C(=O)c4cccc(N)c4C3=O)c2)C1 (stereo not given) 30.5%
COc1cc([C@H](Cc2ccccc2)NC(C)=O)oc(=O)c1 48.2%
CC[C@]1(O)C[C@@H]2CN(CCc3c([nH]c4ccccc34)[C@@](C(=O)OC)(c3cc4c(cc3OC)N(C)[C@H]3[C@@](O)(C(=O)OC)[C@H](OC(C)=O)[C@]5(CC)C=CCN6CC[C@]43[C@@H]65)C2)C1 105%
O=c1[nH]c2ccccc2n2c(-c3ccccc3)nnc12 43%
O=[N+]([O-])c1c(NCCO)cc(Sc2nc3ccccc3s2)c2nonc12 38.8%
N#Cc1c(N2CCCCC2)nc(N)c2c(N)nc(SCC(=O)O)cc12 34.7%
CSc1c(SCc2ccccc2)cnn(Cc2ccccc2)c1=O 145%
